The record followed here is paper PMC3218832.

Among the targets are RELARELA (p65 homodimer) (Homo sapiens, UniProt Q04206 1-307); p50p50 homodimer (Homo sapiens, UniProt P19838 7-356); RELB subunit;p50 subunit (Homo sapiens;Homo sapiens, UniProt Q01201;P19838 120-401;7-356).
Common to all, as to experiment: protein binding microarray; high values mean tight binding
Settings in all cases: dsDNA, one strand shown

Another assay concerns the target T1, p52p52 homodimer (Homo sapiens, UniProt Q00653 4-332).
T1 sequence: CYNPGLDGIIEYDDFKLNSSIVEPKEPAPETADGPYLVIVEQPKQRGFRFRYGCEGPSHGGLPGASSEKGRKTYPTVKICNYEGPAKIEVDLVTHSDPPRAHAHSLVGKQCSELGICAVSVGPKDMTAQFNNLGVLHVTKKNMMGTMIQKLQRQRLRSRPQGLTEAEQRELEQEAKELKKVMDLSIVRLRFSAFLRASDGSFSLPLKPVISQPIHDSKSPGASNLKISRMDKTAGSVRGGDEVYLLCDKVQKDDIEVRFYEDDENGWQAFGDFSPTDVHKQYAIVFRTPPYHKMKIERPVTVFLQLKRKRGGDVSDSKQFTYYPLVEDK

For assay [1], the target named is RELA (p65) subunit of heterodimer;p50 subunit (Homo sapiens;Homo sapiens, UniProt Q04206;P19838 1-307;7-356).
Assay [2] addresses RELA (p65) subunit of heterodimer;p52 subunit (Homo sapiens;Homo sapiens, UniProt Q04206;Q00653 1-307;4-332).
In a further assay the target is T2, RELB subunit;p52 subunit (Homo sapiens;Homo sapiens, UniProt Q01201;Q00653 120-401;4-332).
T2 sequence 1: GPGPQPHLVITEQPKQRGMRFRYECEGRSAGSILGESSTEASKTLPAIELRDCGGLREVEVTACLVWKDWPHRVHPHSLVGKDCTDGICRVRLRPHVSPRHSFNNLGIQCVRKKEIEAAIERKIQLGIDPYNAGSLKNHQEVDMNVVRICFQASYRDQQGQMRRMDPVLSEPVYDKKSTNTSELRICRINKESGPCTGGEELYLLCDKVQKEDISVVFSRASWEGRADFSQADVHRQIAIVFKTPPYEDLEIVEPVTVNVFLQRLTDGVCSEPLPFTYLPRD
T2 sequence 2: T1 sequence

Assay [3] deals with C-Rel subunit;p50 subunit (Homo sapiens;Homo sapiens, UniProt Q04864;P19838 1-285;7-356).
For assay [4], the target named is T3, C-Rel subunit;p52 subunit (Homo sapiens;Homo sapiens, UniProt Q04864;Q00653 1-285;4-332).
T3 sequence 1: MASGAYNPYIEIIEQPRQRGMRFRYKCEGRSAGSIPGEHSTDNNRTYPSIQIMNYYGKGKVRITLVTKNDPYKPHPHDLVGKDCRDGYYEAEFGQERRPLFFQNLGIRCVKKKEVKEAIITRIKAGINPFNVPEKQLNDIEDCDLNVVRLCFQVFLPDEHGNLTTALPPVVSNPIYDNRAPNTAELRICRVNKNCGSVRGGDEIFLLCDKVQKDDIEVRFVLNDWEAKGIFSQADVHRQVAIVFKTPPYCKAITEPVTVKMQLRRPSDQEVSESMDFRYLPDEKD
T3 sequence 2: T1 sequence

Sequence of p50p50 homodimer (P19838 7-356): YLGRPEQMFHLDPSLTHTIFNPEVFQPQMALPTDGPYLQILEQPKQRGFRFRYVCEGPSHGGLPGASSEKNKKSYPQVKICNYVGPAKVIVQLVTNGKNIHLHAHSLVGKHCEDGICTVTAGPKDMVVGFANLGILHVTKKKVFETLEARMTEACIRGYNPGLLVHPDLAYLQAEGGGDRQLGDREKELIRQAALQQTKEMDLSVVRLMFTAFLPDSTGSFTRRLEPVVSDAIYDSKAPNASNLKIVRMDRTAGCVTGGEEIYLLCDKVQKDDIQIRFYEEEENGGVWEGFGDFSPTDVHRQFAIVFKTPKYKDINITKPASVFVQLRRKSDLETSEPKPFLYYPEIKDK
Sequence of RELARELA (p65 homodimer) (Q04206 1-307): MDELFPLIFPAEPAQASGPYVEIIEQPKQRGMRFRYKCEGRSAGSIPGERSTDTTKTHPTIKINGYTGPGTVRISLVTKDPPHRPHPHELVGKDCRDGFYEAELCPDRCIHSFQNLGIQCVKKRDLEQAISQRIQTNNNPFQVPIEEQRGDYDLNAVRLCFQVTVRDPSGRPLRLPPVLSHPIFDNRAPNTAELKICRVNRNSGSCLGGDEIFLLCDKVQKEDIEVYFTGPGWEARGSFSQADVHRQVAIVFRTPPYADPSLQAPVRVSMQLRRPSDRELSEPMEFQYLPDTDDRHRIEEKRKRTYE
Sequence of RELA (p65) subunit of heterodimer;p50 subunit (Q04206 1-307, chain 1 of 2): as the sequence (Q04206 1-307) above
Sequence of RELA (p65) subunit of heterodimer;p50 subunit (P19838 7-356, chain 2 of 2): as the sequence (P19838 7-356) above

Consider AAATTGGCCCC, for which the binding signal in the assay with RELARELA (p65 homodimer) was -0.344 z-score; with p50p50 homodimer, 0.122 z-score; in the assay with p52p52 homodimer, -0.144 z-score; in assay [1], 0.118 z-score; in assay [2] it was -0.121 z-score; with RELB subunit;p50 subunit, 0.375 z-score. The results for the binding signal (with RELB subunit;p52 subunit; in assay [3]; in assay [4]) were 0.258 z-score, 0.04 z-score and -0.0339 z-score, respectively.
In the case of AGATTATCCCT, the binding signal was determined as 0.0615 z-score in the assay with RELARELA (p65 homodimer); 0.543 z-score with p50p50 homodimer; 0.486 z-score in the assay with p52p52 homodimer; 0.262 z-score in [1]; 0.522 z-score in assay [2]; 0.325 z-score with RELB subunit;p50 subunit. Moreover, the binding signal with RELB subunit;p52 subunit is 0.392 z-score; in assay [3] it was 0.0293 z-score; in assay [4] it was 0.0511 z-score.
Regarding GGGTACCTCCC, the binding signal with RELARELA (p65 homodimer) was -0.276 z-score; with p50p50 homodimer, 0.39 z-score; in the assay with p52p52 homodimer, 1.06 z-score; in [1], 0.436 z-score; in assay [2], 0.843 z-score; with RELB subunit;p50 subunit, 0.429 z-score. Further, the binding signal was found to be 0.437 z-score with RELB subunit;p52 subunit, 0.243 z-score in assay [3] and 0.556 z-score in assay [4].
Take AGAGTCATCCT: the binding signal in the assay with RELARELA (p65 homodimer) was -0.641 z-score; with p50p50 homodimer, -2.61 z-score; in the assay with p52p52 homodimer, -0.647 z-score; in assay [1], -1.23 z-score; in assay [2], -0.868 z-score; in the assay with RELB subunit;p50 subunit, -1.06 z-score. Besides, the binding signal with RELB subunit;p52 subunit was -0.873 z-score; in [3], -1.63 z-score; in [4], -1.09 z-score.
With CGATAGCCCCC, the binding signal with RELARELA (p65 homodimer) is -0.556 z-score; with p50p50 homodimer, 0.93 z-score; with p52p52 homodimer, 0.275 z-score; in [1], 0.352 z-score; in assay [2], 0.57 z-score; in the assay with RELB subunit;p50 subunit, 0.492 z-score. For the same sequence, the binding signal in the assay with RELB subunit;p52 subunit was determined as 0.523 z-score; in assay [3], 0.288 z-score; in assay [4], 0.258 z-score.
CGAGGTGCCCT: the binding signal with RELARELA (p65 homodimer) is -0.746 z-score; in the assay with p50p50 homodimer, -1.52 z-score; in the assay with p52p52 homodimer it was -0.61 z-score; in assay [1] it was -0.798 z-score; in assay [2], -0.84 z-score; in the assay with RELB subunit;p50 subunit, -0.973 z-score. Further, the binding signal in the assay with RELB subunit;p52 subunit was -0.87 z-score; in assay [3] it was -1.16 z-score; in [4], -0.789 z-score.
As for GGAGACGCCCT, the binding signal in the assay with RELARELA (p65 homodimer) was -0.954 z-score; with p50p50 homodimer, -1.6 z-score; in the assay with p52p52 homodimer, -0.72 z-score; in assay [1] it was -0.832 z-score; in assay [2], -0.77 z-score; with RELB subunit;p50 subunit, -1.05 z-score. Also, the results for the binding signal (with RELB subunit;p52 subunit; in [3]; in assay [4]) were -0.933 z-score, -1.16 z-score and -0.641 z-score, respectively.
Take GAAAAATTCCT: the binding signal with RELARELA (p65 homodimer) was 1.78 z-score; with p50p50 homodimer, -0.0646 z-score; with p52p52 homodimer, -0.212 z-score; in assay [1], 0.245 z-score; in assay [2], 0.117 z-score; in the assay with RELB subunit;p50 subunit it was -0.659 z-score. Further, the binding signal in the assay with RELB subunit;p52 subunit was -0.236 z-score; in [3] it was 0.538 z-score; in assay [4], 0.319 z-score.
With CAGAAAGTCCT, the binding signal with RELARELA (p65 homodimer) was 1.03 z-score; with p50p50 homodimer, -0.724 z-score; with p52p52 homodimer it was -0.508 z-score; in assay [1], -0.351 z-score; in assay [2], -0.61 z-score; with RELB subunit;p50 subunit, -0.693 z-score. Besides, the binding signal was -0.785 z-score in the assay with RELB subunit;p52 subunit, -0.362 z-score in [3] and -0.371 z-score in assay [4].
AAGTTCACCCC: the binding signal with RELARELA (p65 homodimer) was -0.0981 z-score; with p50p50 homodimer, 0.184 z-score; with p52p52 homodimer it was 0.0438 z-score; in [1], -0.0301 z-score; in assay [2], -0.0961 z-score; in the assay with RELB subunit;p50 subunit, 0.292 z-score. Also, the binding signal came to 0.317 z-score with RELB subunit;p52 subunit, 0.451 z-score in [3] and 0.174 z-score in assay [4].
With AGATGGCTCCC, the binding signal with RELARELA (p65 homodimer) is -0.478 z-score; with p50p50 homodimer it was -1.77 z-score; with p52p52 homodimer it was -0.619 z-score; in [1], -0.849 z-score; in [2], -0.797 z-score; in the assay with RELB subunit;p50 subunit, -0.91 z-score. Further, the binding signal with RELB subunit;p52 subunit was -0.841 z-score; in assay [3] it was -1.25 z-score; in [4] it was -0.874 z-score.
Regarding GAAGGAGTCCT, the binding signal in the assay with RELARELA (p65 homodimer) is -0.288 z-score; with p50p50 homodimer, -1.55 z-score; in the assay with p52p52 homodimer it was -0.648 z-score; in assay [1], -0.892 z-score; in assay [2], -0.934 z-score; with RELB subunit;p50 subunit, -0.985 z-score. In addition, the binding signal with RELB subunit;p52 subunit was -0.808 z-score; in assay [3] it was -1.08 z-score; in [4] it was -0.746 z-score.
For CAAGGTATCCC, the binding signal is -0.591 z-score with RELARELA (p65 homodimer); -0.9 z-score with p50p50 homodimer; -0.296 z-score with p52p52 homodimer; -0.874 z-score in [1]; -0.575 z-score in [2]; -0.488 z-score with RELB subunit;p50 subunit. In addition, the binding signal with RELB subunit;p52 subunit was -0.446 z-score; in [3], -0.834 z-score; in [4] it was -0.451 z-score.
Regarding GGAGAAACCCT, the binding signal is 0.379 z-score in the assay with RELARELA (p65 homodimer); -0.144 z-score with p50p50 homodimer; 0.127 z-score with p52p52 homodimer; 0.478 z-score in assay [1]; 0.623 z-score in assay [2]; -0.35 z-score in the assay with RELB subunit;p50 subunit. Also, the binding signal with RELB subunit;p52 subunit came to 0.176 z-score; in assay [3], 0.255 z-score; in [4], 0.637 z-score.
On to AGGAATGCCCT, for which the binding signal was 1.19 z-score in the assay with RELARELA (p65 homodimer); -0.455 z-score with p50p50 homodimer; -0.376 z-score in the assay with p52p52 homodimer; -0.147 z-score in assay [1]; -0.196 z-score in assay [2]; -0.674 z-score with RELB subunit;p50 subunit. For the same sequence, the binding signal with RELB subunit;p52 subunit was -0.494 z-score; in assay [3], -0.208 z-score; in [4], 0.0938 z-score.
